NadD block: blocks S. aureus nicotinate mononucleotide adenylyltransferase; AID 602399; inhibition, % at 20 µM; purified NadD enzyme, colorimetric absorbance read-out; 360,000 compounds, 0.78% hits; in the data active means inhibition above about 26%
rCAG binder: r(CAG) repeat RNA binding; inhibition, % at 3 µM; 370,000 compounds, 1.3% hits; TO-PRO-1 dye displacement fluorescence;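 active means inhibition above the plate cutoff, the mean of all test compounds on that plate plus 3 SD, cut at about 35% in these data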;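 further: higher means more dye released from RNA so lower well fluorescence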
NR3A LBD binder: modulators (binders) of human NR3A ligand-binding domain | AID 1259313 | 340,000 compounds, 2.5% hits | Tm shift relative to glycine control, % at 25 µM | NR3A LBD differential scanning fluorimetry, Tm shift; 0% = protein alone, 100% = glycine-bound protein;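 active means melting temperature shift of at least 10% of the positive control shift, at one fixed dose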
FAS-TE inh: inhibitors of human fatty acid synthase thioesterase domain | AID 602261 | inhibition, % at 15 µM | P49327 | recombinant FAS-TE, OMFH fluorogenic substrate, fluorescence endpoint | 360,000 compounds, 0.67% hits;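 active means compounds whose normalised, plate-corrected inhibition of enzyme fluorescence in the single-dose primary screen is 50% or more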
Each line names hits and unclear results; the compound was inactive in the other large screens. Sampled rows, rich in hits. Any-hit rate of the full collection: about 4.3%.

CC(NC(=O)CSc1nc2sc3c(c2c(=O)n1-c1ccccc1)CCCC3)c1ccccc1 (stereo unspecified)	NadD block 33
Cc1ccnc(NC(c2cccnc2)c2ccc3cccnc3c2O)c1 (stereo unspecified)	none
COc1ccc(C(=O)N2CCCC(Nc3ccc(C)c(C)c3)C2)c(OC)n1 (stereo unspecified)	NR3A LBD binder 32
COc1ccc(NC(=O)Cn2nnc(C(=O)Nc3ccc(F)c(Cl)c3)c2N)cc1OC	NR3A LBD binder 78
CN(C(=O)Cc1noc2ccccc12)c1ccccc1	NR3A LBD binder 12
CCOC(=O)[C@]12CCCC=C1N(CCc1ccc(Cl)cc1)C(=O)[C@@H]2CC(=O)NCCC(C)C	none (no result: NadD block, NR3A LBD binder, FAS-TE inh)
Cc1ccc(Cn2nnc3c2-c2cc(F)ccc2S(=O)(=O)N(C(C)(C)C)C3)cc1	none (no result: NadD block, NR3A LBD binder, FAS-TE inh)
CC(=O)Nc1ccc(S(=O)(=O)Nc2nc3ccccc3nc2Nc2ccc(O)cc2)cc1	NR3A LBD binder 17
Cc1ccc(Nc2nc(-c3ccc(S(=O)(=O)N4CCCC4)cc3)cs2)cc1C	none (no result: rCAG binder)
Oc1ccccc1C(Nc1nccs1)c1ccc2cccnc2c1O (stereo unspecified)	NadD block 36.7
COc1cccc(-c2cc(C(=O)Nc3c(C)nn(Cc4ccccc4C)c3C)no2)c1	NR3A LBD binder 11
Fc1ccc(-c2nc3c(Cl)cc(C(F)(F)F)cn3c2Cc2ccsc2)cc1	none (no result: NR3A LBD binder)
C#CCNC(=O)C[C@H]1C[C@@]2(C(=O)OC)C(=C[C@H](C3CCCC3)O[C@@H]2C)N(Cc2cccc3ccccc23)C1=O	none (no result: NadD block, NR3A LBD binder, FAS-TE inh)
CCc1nnc(NC(=O)c2ccc(-c3ccc(Cl)cc3)o2)s1	NR3A LBD binder 15
NC(Cc1ccc(O)cc1)C(=O)NN=Cc1ccccc1O (stereo unspecified)	none (no result: NadD block, NR3A LBD binder, FAS-TE inh)
Cc1ccc(S(=O)(=O)c2nc(Nc3nccs3)sc2Cl)cc1	NR3A LBD binder 12
O=C(C1CCN(S(=O)(=O)c2ccc3[nH]c(=O)oc3c2)CC1)N1CCCN(Cc2ccccc2)CC1	none (no result: NadD block, NR3A LBD binder, FAS-TE inh)
COc1ccc2[nH]cc(/C=C/C(=O)c3ccccc3)c2c1	NR3A LBD binder 29.1
O=C(NCCS(=O)(=O)N1CCN(c2ccccc2F)CC1)c1ccc2c(c1)OCO2	NR3A LBD binder 31
COC(=O)[C@H](C(C)C)N1Cc2nnn(Cc3ccccc3)c2-c2ccccc2S1(=O)=O	none (no result: NadD block, NR3A LBD binder, FAS-TE inh)
CCCCNC(=O)C1CCCN1C(=O)Nc1cc(Cl)cc(Cl)c1 (stereo unspecified)	none (no result: NadD block, NR3A LBD binder, FAS-TE inh)
Cc1ccc(NC(=O)CN2C(=O)S/C(=C\c3cccn3-c3cccc(C(=O)O)c3)C2=O)cc1C	none
NC(=O)c1ccsc1NC(=O)COC(=O)Cc1c[nH]c2ccccc12	NR3A LBD binder 26
OC(c1ccccc1)(c1ccccc1)C1CCN(CCCNc2ccc(C(F)(F)F)cc2)CC1	none (no result: NadD block, NR3A LBD binder, FAS-TE inh)
COC(=O)c1cc2c(c3c4cc(C)ccc4n(S(=O)(=O)c4cccc(C)c4)c13)C(=O)N(C)C2	none (no result: NadD block, NR3A LBD binder, FAS-TE inh)
Nc1nc(Cl)cc(N2CCC(c3cc(-c4ccc(Cl)cc4)n[nH]3)CC2)n1	NR3A LBD binder 17
Cc1ccccc1OCCC(=O)OCC(=O)N1CCN(S(=O)(=O)c2ccc(Cl)cc2)CC1	NR3A LBD binder 11
CCc1ccc2[nH]c3nc(N/N=C/c4cccc(O)c4)nnc3c2c1	NR3A LBD binder 18
Cc1cccc(NCc2nc3ccccc3n2C)c1	none
N#Cc1cc(Oc2ccc3ccccc3c2)c(-n2nnc3ccccc32)cc1C#N	NR3A LBD binder 12.7
Cc1ccc(NS(=O)(=O)c2ccc(OCC(=O)Nc3cccc([N+](=O)[O-])c3)c(C)c2)cc1	NR3A LBD binder 26
Nc1c(C(=O)Nc2ccc(S(=O)(=O)N3CCCC3)cc2)sc2nc3ccc(OC(F)(F)F)cc3cc12	NR3A LBD binder 22 (no result: rCAG binder)
COc1cccc(-c2cccc(-c3nc(C(=O)NCc4ccc(Oc5ccccc5)cc4)cc4c3[C@H](CCO)N(S(=O)C(C)(C)C)C4)c2)c1 (stereo partly specified)	NadD block 30.6 (no result: rCAG binder, NR3A LBD binder)
COc1ccc2c(c1)[C@@]1(OCCC=C[C@H]1C)C(=O)N2CC1CC1	none (no result: NadD block, NR3A LBD binder, FAS-TE inh)
CCN(C[C@H]1[C@@H](c2ccc(C3=CCCC3)cc2)[C@H](CO)N1C(=O)c1cccnc1)S(=O)(=O)c1ccccc1[N+](=O)[O-]	none (no result: NadD block, NR3A LBD binder, FAS-TE inh)
O=C(O)C1Nc2c(O)cccc2C2C=CCC12 (stereo unspecified)	NadD block 40, rCAG binder 82
COC(=O)[C@]12C[C@H](CC(=O)NCc3ccccc3)C(=O)N(Cc3ccc(Cl)cc3Cl)C1=C[C@H](C(C)C)O[C@@H]2C1CC1	none (no result: NadD block, NR3A LBD binder, FAS-TE inh)

Source: PubChem BioAssay
